Whole data set: some 25,000 sequences, median “ln(normalized median fluorescence intensity)” near 9.3, cut for the highest 2% near 10. Many of the other results were omitted from the sample, so the highest values are more common in it than they were.

For the experiment, the system named is PF3D7_0420300 AP2 domain 1 (GST-tagged). As to the kind of experiment: gcPBM binding intensity (ln(normalized median fluorescence intensity)); higher = stronger DNA binding. In short, it runs like this:
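For binding intensity, the highest Masliner-normalised natural-log median intensity across replicate spots of either probe orientation was taken. Protein bound to the array was stained with Alexa488 anti-GST antibody and scanned at 488 nm. The protein, GST-tagged P. falciparum DNA-binding domains from E. coli at about 25 μg on average, had been applied for 1 h to an Agilent 4 × 180k array of primer-extended double-stranded 36-bp intergenic genomic probes and negative controls.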
“AATACACGCAGACACACACACACACGCACATATATA [CACACA_site6447]”: the “gcPBM binding intensity (ln)” value turned out to be 10.3. For “AAAAAAAACGGACACACACACATACAAAATATATAT [CACACA_site4910]”, the “gcPBM binding intensity (ln)” value was determined as 10.2. Then “AATATAAGGATATATACACACATAAATACATACATA [CACACA_site7859]”, with 9.89; and “AGACAGCGCACAAACACACAAACACCCACCCACATA [CACACA_site451]”, with 10.2; and “TATAAATATAAATACACACACATATATATTATATAT [CACACA_site4496]”, with 9.85.

As to “GCAAAATAAAGAAGCACACAAAAATGAAATATATAT [CACACA_site3651]”, the “gcPBM binding intensity (ln)” value amounted to 9.59.

As for “ATATATATATATATATGTACATATTCACTTATATTT [XGTACX_site5324]”, the “gcPBM binding intensity (ln)” value amounted to 9.18.

For “TCAAAAGAAATAAAAACATGCATAAAAGTAAAAATA [TGCATGCA_site832]”, the “gcPBM binding intensity (ln)” value was found to be 9.33.

In the case of “ATAAAACAAAGACACACACACATACACAAAAAAAAA [CACACA_site7752]”, the “gcPBM binding intensity (ln)” value came out at 10.2.

Take “TACACAAGCGGACACACACACATATATATATATATA [CACACA_site4832]”: the “gcPBM binding intensity (ln)” value was determined as 9.81. Then “AAGAAATATTTATACACACACACAAACATATAAATA [CACACA_site6981]”, with 10.2; and “GTACATAGGTATAGCACACACAAATGTAGGTATTTT [CACACA_site4049]”, with 9.65; and “TTTCCCCCATATAATGAACACACACCCTCCTCATAA [CACACA_site8110]”, with 9.85. Then “TGAACACAGACAAATACACACAAAAAAAATAAATAA [CACACA_site4298]”, with 9.79; and “TGTATCCATATTTGTTCACACACACCCATATTTATA [CACACA_site9190]”, with 10. Then “CATATACATACACATACACACATACAGACATACACA [CACACA_site6919]”, with 9.83; and “AATTAACCGTGACACACACACATATAAATATAAATA [CACACA_site7790]”, with 9.86; and “AAAAAAAAAAAAAACACACACACACGCATAAATATA [CACACA_site6217]”, with 10.1. In the case of “ATTTCACAGAGACACACACACAATATATTTCCTTTT [CACACA_site7773]”, the “gcPBM binding intensity (ln)” value came to 9.94. Under “TAAAACATAAGAGACACACACACATATATATATATA [CACACA_site3643]” stands 9.9.

On to “ATATATGGGGCGCAGGAAAAGAGTTTTGGAAATAAA [CACACA_negctrl_site1265]”, for which the “gcPBM binding intensity (ln)” value was found to be 9.2. Under “CATACACCCATACATACACACATACATACACCCATA [CACACA_site5124]” stands 9.78; under “TACACAAAAATAAACACACACACATATATATATATA [CACACA_site1000]”, 9.78; under “CACAAAAATAAATATAAACACACAATAAATAAATAA [CACACA_site8197]”, 9.75. Then “AAAAGGTATGTTATACATAGATATGCACATATATGT [TGCATGCA_negctrl_site96]”, with 9.29; and “TATAAATAAAGACACACACACACACCGTATAATTAC [CACACA_site7829]”, with 10.2; and “ACCATATAAATAAACACACACACACCGATATATATA [CACACA_site5310]”, with 10.1. Under “TATATATAAATAAACACACACAAATATAATAAAAAA [CACACA_site3526]” stands 10.1; under “ACTTGTAAGAAACACACACACACACCGATATATATA [CACACA_site4594]”, 10.4. “TACTTACAGATAATAACACACAAGAAAAAAATAAAA [CACACA_site4716]”: the “gcPBM binding intensity (ln)” value was 9.8. Under “ATAATAAAAAAAAATGCACACATATATATATATATA [CACACA_site8766]” stands 9.21; under “TAAATATATTTATACACACACACCAAAGCAATAGAT [CACACA_site7393]”, 10.3. Then “AAAAAATATATATTAACACACACACTAATAAAAAAA [CACACA_site8366]”, with 10.

Turning to “TCGGGAGGGGGGAAGCGTACATATATAAAATTATTA [XGTACX_site4683]”, the “gcPBM binding intensity (ln)” value is 10.2. Under “AGAGTATATAAAGTAACACACAATAAAATAAAATAA [CACACA_site2328]” stands 9.82; under “CGCATACACCAACACACACACACATATATATATATA [CACACA_site635]”, 10.2.

For the sequence “CACGCATACGGACACACACACACACCGATATATATA [CACACA_site4521]”, the “gcPBM binding intensity (ln)” value came to 10.3. Under “GTATATATATATATATGTACTAATTAGTAGTTTACG [XGTACX_site6274]” stands 9.25; under “TTAACAAATAGACACACACACACACGCAAAAAAAAA [CACACA_site6387]”, 10.2; under “TATGTGAATATAATCACACACAATACGGAAACCCAC [CACACA_site2725]”, 9.77. Consider “TTAAAACCAAAACACAGTACATATATATATATATAT [XGTACX_site5668]”, for which the “gcPBM binding intensity (ln)” value came out at 9.4.

Regarding “CACGCACGCACATACACACACATACACATATAAATA [CACACA_site6907]”, the “gcPBM binding intensity (ln)” value was 9.95.

“AAAAAAAATAAAAATAGTACTCAAAAAATTATGAAT [XGTACX_site3073]”: the “gcPBM binding intensity (ln)” value was found to be 9.19. Under “AAAAAAAAAAAAAACATACACACAAATATATACATA [CACACA_site4010]” stands 9.67; under “TATATATATAATATTGCACACAAAATTAAAAGTAAA [CACACA_site7889]”, 9.47.

(Values after the supplement of paper PMC11417369.)
